According to PubChem BioAssay (Tox21):
Results filed as inconclusive are left out. Calls of active or inactive are those of the source. Calls follow the shape of the dose curve; as a rule, active = well fitted cell-killing curve with a large enough effect in the repeat runs; inconclusive = weak or mixed curves, or effect the other way; inactive = flat fitted curve, though single readings scatter.

Test: qHTS assay to identify small molecule that activate the aryl hydrocarbon receptor (AhR) signaling pathway - cell viability counter screen (AID 743086);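 also: HepG2 liver cells carrying the AhR DRE luciferase reporter; nearly all actives have a fitted effect of over 45% in size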
Conditions: HepG2-AhR-luc viability, CellTiter-Fluor, 24 h; series mostly up to 70.3 µM; viability change, negative = cytotoxic: at the top concentration
Source text: U.S. Tox21 Program National Center for Advancing Translational Sciences [NCATS] NIH Chemical Genomics Center [NCGC] U.S. Environmental Protection Agency [EPA] National Institutes of Environmental Health Sciences [NIEHS] National Toxicology Program [NTP] U.S. Food and Drug Administration [FDA] Tox21 Assay overview: The Aryl hydrocarbon Receptor (AhR), a member of the family of basic helix-loop-helix transcription factors, is crucial to adaptive responses to environmental changes. AhR mediates cellular responses to environmental pollutants such as aromatic hydrocarbons through induction of phase I and II enzymes but also interacts with other nuclear receptor signaling pathways A cell based HepG2-AhR-luc assay (HG2L7.5c1 cell line, developed by Dr. Michael S. Denison, University of California at Davis) was used to assess the activation of AhR. HepG2 (human hepatocellular carcinoma) cells were stably transfected with an Ah receptor-responsive firefly luciferase reporter gene plasmid containing 20 dioxin responsive elements and luciferase reporter gene. Increased luciferase activity can be used to identify the compounds that induce AhR activation. The cytotoxicity of the compounds screened against the HepG2-AhR-luc cell line was tested in parallel by measuring the cell viability using CellTiter-Fluor assay in the same wells.
Tox21 Assay Protocol Summary: 4000 cells in 5 uL/well were dispensed into white wall/solid bottom 1536-well plates using a Multidrop Combi (Thermo Fisher Scientific Inc., Waltham, MA) dispenser. After the assay plates were incubated at 37C for 5 h, 23 nL of compound or DMSO vehicle was transferred to the assay plates by a pintool station (Kalypsys, San Diego, CA). The plates were incubated at 37C for 24 hr. For cell viability measurement, 1 ul/well of CellTiter-Fluor reagent (Promega, Madison, WI) was added into the assay plates using a Flying Reagent Dispenser (FRD) (Aurora Discovery, CA),and then the assay plates were incubated at 37C for 30 min. The fluorescence intensity in the plates was measured using a ViewLux plate reader (PerkinElmer, Shelton, CT), followed by the addition of 4 uL of ONE-Glo Luciferase Assay reagent (Promega) using an FRD (Aurora Discovery). After the assay plates were incubated at room temperature for 30 min, luminescence intensity was measured using a ViewLux plate reader (Perkin Elmer).
% is scaled to controls: 0 for no effect and ±100 for the full control effect.

Compound | viability change, negative = cytotoxic
CC(C)OC(=O)OCOP(=O)(CO[C@H](C)Cn1cnc2c(N)ncnc21)OCOC(=O)OC(C)C | 4.88% (inactive)
O=C1CCC(=O)N1Cl | 3.78% (inactive)
CN(C)CCCO[C@@H]1[C@H]2OC(C)(C)O[C@H]2O[C@@H]1C(O)CO (stereo not given in full) | 3.89% (inactive)
CCCc1ccc(O)cc1 | 5.75% (inactive)
CC(=O)c1cc(C)oc1C | 1.03% [at 95 µM] (inactive)
N#CCC(=O)NN | -12% (inactive)
CC(=O)CCc1ccc(OC(C)=O)cc1 | -3.57% (inactive)
CNCCS(=O)(=O)O | 2.85% [at 95 µM] (inactive)
COC(=O)c1cccc(Cl)c1 | 4.47% (inactive)
C=C(C)C1CC=C(C)C(=O)C1 (stereo not given) | 11.1% (inactive)
CCCCCCCCCCCCCCCCCCOCCO | 4.19% [at 32.5 µM] (inactive)
CCC/C=C(\C=O)CC | 1.56% (inactive)
OC1OCCOC1O (stereo not given) | -10.4% (inactive)
CCC(=O)c1c(O)cc(O)cc1O | -4.48% (inactive)
O=C(O)CCCCCC(=O)O | -0.196% [at 95 µM] (inactive)
CCCCOCCOC(=O)COc1ccc(Cl)cc1Cl | 25% (inactive)
CC(=O)OC1CCCCC1C(C)(C)C (stereo not given) | 5.94% (inactive)
CC1CC(=O)CC(C)(C)C1 (stereo not given) | 5.81% (inactive)
CCC(C)C(=O)OCCc1ccccc1 (stereo not given) | -9.06% (inactive)
Cc1cc(-c2ccccc2)nnc1NCCN1CCOCC1 | 1.15% (inactive)

Compound | viability change, negative = cytotoxic
CCOC(=O)CC1(C)OCC(C)O1 (stereo not given) | -6.37% (inactive)
NCC1(Cc2noc(=O)[nH]2)CCCCC1 | 5.57% (inactive)
CC1(C)Oc2ccc(C#N)cc2[C@@H](N2CCCC2=O)[C@@H]1O | 14.4% (inactive)
CCOc1cccc(N)c1 | 14% (inactive)
C=CCCCC | -1.15% [at 95 µM] (inactive)
CCCC(=O)OCCC(C)CCC=C(C)C (stereo not given) | 5.47% (inactive)
Cc1ccc2c(c1)C(=O)c1ccccc1C2=O | -3.69% (inactive)
CC1=C(O)C(=O)C(C)O1 (stereo not given) | 7.27% [at 95 µM] (inactive)
O=Cc1ccccc1Cl | -1.13% (inactive)
COC(=O)c1ccccc1C(=O)O | 15% (inactive)
O=C(CCCCC(=O)Nc1c(I)cc(I)c(C(=O)O)c1I)Nc1c(I)cc(I)c(C(=O)O)c1I | -0.901% (inactive)
O=C(O)[C@H](O)c1ccccc1 | 1.42% (inactive)
CCCCCCC1(C)CCC(=O)O1 (stereo not given) | -7.01% (inactive)
CC(C)CO | 4.89% [at 95 µM] (inactive)
CC(C)NCC(O)c1ccc2ccccc2c1 (stereo not given) | -22.5% (inactive)
Cc1ccnc(N)c1 | 13% (inactive)
CCCCCC/C=C/C(=O)OC | 0.53% (inactive)
Cc1ccccc1C(N)=O | 3.4% (inactive)
CC1=NN(c2ccc(S(=O)(=O)O)cc2)C(=O)C1 | -1.95% (inactive)
CC(=O)OC(C)=O | -2.15% [at 95 µM] (inactive)
